The values below come from PubChem BioAssay (NCI).

Compounds without any hit were thinned out: in the full panel of roughly 83,000, 20% have a hit.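 Percent growth is the endpoint: 0 to 100 indicates growth inhibition (40 means 60% inhibition), 0 means no net growth, and negative values indicate cell death.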 Unmarked numbers belong to inactive results. Activity calls are given as the source filed them. The calls were made as follows: active = growth percent below 10; inactive = the rest.

For the test, the system named is MDA-MB-468 breast. In words: NCI-60 one-dose screen, 48 h (100 = growth as untreated, 0 = no growth, -100 = all killed). Conditions: 10 µM unless noted.
Regarding `O=[N+]([O-])c1ccc(Nc2nc(NCCN3CCOCC3)ncc2[N+](=O)[O-])cc1`, the growth is 70.8%. On to `CN(C)C(=O)SC1=C(c2c(Cl)cccc2Cl)C(=O)c2ccccc21`, for which the growth is -86.5% (active). For the compound `Cc1ccc(C(=O)/C(=C/c2ccc([N+](=O)[O-])cc2)SCc2ccc(Cl)cc2)cc1`, the growth is 72.9%. In the case of `Cc1ccc(C2CC(c3nc(-c4ccc(Cl)cc4)oc3C)=NN2C(=O)c2ccncc2)cc1` (stereo unspecified), the growth was 97.8%. With `CC(C)=C1CCC(C)C/C1=N\N=C(N)N` (stereo unspecified), the growth was 101%. For `c1ccc(CNc2nc(Nc3ccccc3)nc3ccccc23)cc1` the value was 13.2%; for `COc1ccc(-c2cc(-c3cccc(Cl)c3)c(C#N)c(=O)[nH]2)c(OC)c1`, 113%; for `COCc1nc2ccccc2[nH]1`, 102%. Turning to `CC(C)(C)C(=O)Nc1nc2c(s1)CCc1ccn(S(=O)(=O)c3ccccc3)c1-2`, the growth was 88.7%.

For `O=C(Nc1cccc(Cl)c1)Oc1c(Cl)c(Cl)c(Cl)c(Cl)c1Cl`, the growth is 110%. For `O=C(NO)c1ccc(NCc2csc3ccccc23)cc1` the value was 76.9%.

Consider `CC(C)(c1ccccc1)c1cc(O)c(C(C)(C)c2ccccc2)cc1O`, for which the growth is 26.4%.

For the compound `O=C(C[P+](c1ccccc1)(c1ccccc1)c1ccccc1)C[P+](c1ccccc1)(c1ccccc1)c1ccccc1`, the growth was -33.8% (active). For `O=C(O)c1ccc2cccnc2c1O` the value was -31.1% (active); for `S=c1ccnc[nH]1`, 122%.

On to `O=C(Nc1ccccc1)c1cc2ccccc2s1`, for which the growth was 89.1%.
